Assay results published in article PMC7862700, “An all-to-all approach to the identification of sequence-specific readers for epigenetic DNA modifications on cytosine”.

Key:
Experiment in all cases: DAPPL (digital affinity profiling via proximity ligation, sequencing); 10 mM Tris-HCl pH 7.5, 50 mM NaCl, 1 mM DTT, 4% glycerol, room temperature, 30 min; GST-TFs on glutathione beads, 16-mer random dsDNA library, 0.1% formaldehyde crosslink after washing; high values mean tight binding
Settings in all cases: protein: recombinant; tags: N-terminal GST; dsDNA, one strand shown
[1] = biological target: T1, ERF (Homo sapiens, UniProt P50548 1-548)
T1 sequence: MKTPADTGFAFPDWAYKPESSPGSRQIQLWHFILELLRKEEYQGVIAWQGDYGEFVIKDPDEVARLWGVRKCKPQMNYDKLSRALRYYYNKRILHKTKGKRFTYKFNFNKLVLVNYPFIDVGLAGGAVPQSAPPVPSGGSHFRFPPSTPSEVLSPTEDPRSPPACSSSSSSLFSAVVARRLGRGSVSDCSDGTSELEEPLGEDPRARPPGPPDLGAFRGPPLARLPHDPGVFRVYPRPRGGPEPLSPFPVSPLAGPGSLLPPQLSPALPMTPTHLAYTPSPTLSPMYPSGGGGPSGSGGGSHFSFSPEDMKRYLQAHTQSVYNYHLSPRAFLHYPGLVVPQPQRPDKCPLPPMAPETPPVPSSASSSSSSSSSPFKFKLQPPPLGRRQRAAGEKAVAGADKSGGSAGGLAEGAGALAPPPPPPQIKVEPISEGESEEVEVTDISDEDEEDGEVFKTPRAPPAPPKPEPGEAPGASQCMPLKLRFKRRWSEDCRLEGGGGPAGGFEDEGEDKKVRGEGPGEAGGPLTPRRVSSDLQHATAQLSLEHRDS
How it was run: (§1)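 Binding signal is each hexamer's read frequency for a factor divided by its frequency in the tag-only sample. The factors were GST-fused human transcription factors from yeast, captured on glutathione beads, DNA-barcoded and pooled with that sample. Pools were incubated with 200 nmole of a random double-stranded 16-mer DNA library in Tris/NaCl/DTT/glycerol buffer at room temperature for 30 min, then washed, crosslinked with 0.1% formaldehyde, proximity-ligated with BsaI/T4 ligase (1 h, 37 °C), PCR-amplified and sequenced on an Illumina NextSeq500.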

[2] = biological target: T2, ETV3L (Homo sapiens, UniProt Q6ZN32 1-361)
T2 sequence: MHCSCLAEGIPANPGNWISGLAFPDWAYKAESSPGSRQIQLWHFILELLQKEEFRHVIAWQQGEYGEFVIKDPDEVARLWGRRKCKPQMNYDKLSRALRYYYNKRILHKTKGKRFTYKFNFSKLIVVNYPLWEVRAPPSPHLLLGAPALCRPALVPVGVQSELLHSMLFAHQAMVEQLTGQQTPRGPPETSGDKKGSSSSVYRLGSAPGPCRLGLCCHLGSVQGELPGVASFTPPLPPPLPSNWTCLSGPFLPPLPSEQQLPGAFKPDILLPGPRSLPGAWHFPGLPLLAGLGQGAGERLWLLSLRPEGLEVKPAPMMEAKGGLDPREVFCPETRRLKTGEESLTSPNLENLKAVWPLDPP
How it was run: as §1

[3] = biological target: T3, ETS2 (Homo sapiens, UniProt P15036 1-469)
T3 sequence: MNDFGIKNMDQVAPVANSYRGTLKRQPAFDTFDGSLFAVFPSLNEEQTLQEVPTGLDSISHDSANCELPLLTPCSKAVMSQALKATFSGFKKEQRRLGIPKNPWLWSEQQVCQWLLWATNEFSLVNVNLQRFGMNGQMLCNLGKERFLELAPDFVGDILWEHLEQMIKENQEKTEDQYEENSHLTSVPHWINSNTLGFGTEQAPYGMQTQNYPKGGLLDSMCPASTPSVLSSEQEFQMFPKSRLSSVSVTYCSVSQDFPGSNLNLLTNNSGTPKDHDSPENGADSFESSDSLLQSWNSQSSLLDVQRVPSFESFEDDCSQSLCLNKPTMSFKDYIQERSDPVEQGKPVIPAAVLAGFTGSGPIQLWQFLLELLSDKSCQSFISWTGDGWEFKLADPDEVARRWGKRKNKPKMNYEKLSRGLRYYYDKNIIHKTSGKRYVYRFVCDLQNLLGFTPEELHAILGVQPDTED
How it was run: as §1

[4] = biological target: T4, SPDEF (Homo sapiens, UniProt O95238 1-335)
T4 sequence: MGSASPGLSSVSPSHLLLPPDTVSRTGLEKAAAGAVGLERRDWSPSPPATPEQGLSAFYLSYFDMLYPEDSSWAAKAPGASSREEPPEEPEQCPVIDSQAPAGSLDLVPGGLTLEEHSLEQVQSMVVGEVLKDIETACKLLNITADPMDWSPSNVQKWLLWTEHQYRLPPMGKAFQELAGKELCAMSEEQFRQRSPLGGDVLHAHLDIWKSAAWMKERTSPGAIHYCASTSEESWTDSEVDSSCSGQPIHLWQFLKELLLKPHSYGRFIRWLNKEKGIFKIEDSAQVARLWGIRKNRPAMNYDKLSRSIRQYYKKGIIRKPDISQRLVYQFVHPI
How it was run: as §1

[5] = biological target: T5, ETV7 (Homo sapiens, UniProt Q9Y603 1-341)
T5 sequence: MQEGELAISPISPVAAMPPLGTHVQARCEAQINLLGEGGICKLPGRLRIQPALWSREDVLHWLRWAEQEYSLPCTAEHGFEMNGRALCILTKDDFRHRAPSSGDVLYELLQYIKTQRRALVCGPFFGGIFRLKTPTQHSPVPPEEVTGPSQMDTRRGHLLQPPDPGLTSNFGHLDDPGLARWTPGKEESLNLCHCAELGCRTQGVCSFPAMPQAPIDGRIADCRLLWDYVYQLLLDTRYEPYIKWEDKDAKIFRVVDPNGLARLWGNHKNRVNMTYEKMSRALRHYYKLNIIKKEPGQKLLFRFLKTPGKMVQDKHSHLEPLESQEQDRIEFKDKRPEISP
How it was run: as §1

[6] = biological target: T6, ELF5 (Homo sapiens, UniProt Q9UKW6-2 1-255)
T6 sequence: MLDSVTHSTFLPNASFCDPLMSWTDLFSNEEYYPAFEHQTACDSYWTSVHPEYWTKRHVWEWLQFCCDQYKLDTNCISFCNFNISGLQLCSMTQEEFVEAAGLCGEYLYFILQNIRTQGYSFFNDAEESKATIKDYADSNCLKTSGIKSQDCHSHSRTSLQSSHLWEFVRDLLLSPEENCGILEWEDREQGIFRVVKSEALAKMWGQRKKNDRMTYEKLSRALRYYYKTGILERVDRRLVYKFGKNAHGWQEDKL
How it was run: as §1

[7] = biological target: T7, ETV3 (Homo sapiens, UniProt P41162-2 1-143)
T7 sequence: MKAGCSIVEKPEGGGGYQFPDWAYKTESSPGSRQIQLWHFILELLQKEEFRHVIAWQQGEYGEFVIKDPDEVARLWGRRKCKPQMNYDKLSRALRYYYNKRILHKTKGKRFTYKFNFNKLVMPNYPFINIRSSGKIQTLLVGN
How it was run: as §1

[8] = biological target: ETV6 (Homo sapiens, UniProt P41212 1-452)
Sequence of ETV6 (P41212 whole entry): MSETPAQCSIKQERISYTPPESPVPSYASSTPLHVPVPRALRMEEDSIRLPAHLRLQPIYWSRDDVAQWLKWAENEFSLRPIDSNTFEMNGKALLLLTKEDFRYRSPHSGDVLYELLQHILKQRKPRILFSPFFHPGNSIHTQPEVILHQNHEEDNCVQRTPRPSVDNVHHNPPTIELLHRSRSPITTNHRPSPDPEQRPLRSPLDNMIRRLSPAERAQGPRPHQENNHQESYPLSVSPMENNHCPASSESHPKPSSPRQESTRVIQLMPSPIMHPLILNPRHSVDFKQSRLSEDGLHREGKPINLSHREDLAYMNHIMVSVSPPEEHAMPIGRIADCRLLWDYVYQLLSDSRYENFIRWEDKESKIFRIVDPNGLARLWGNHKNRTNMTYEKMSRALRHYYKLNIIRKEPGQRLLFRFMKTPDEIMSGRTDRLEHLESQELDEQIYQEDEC
How it was run: as §1

Sequence	binding signal [1]	binding signal [2]	binding signal [3]	binding signal [4]	binding signal [5]	binding signal [6]	binding signal [7]	binding signal [8]
CTCACA	1.29 fold enrichment (6-mer frequency, TF over GST control)	1.38 fold enrichment (6-mer frequency, TF over GST control)	1.31 fold enrichment (6-mer frequency, TF over GST control)	1.33 fold enrichment (6-mer frequency, TF over GST control)	1.24 fold enrichment (6-mer frequency, TF over GST control)	1.31 fold enrichment (6-mer frequency, TF over GST control)	1.3 fold enrichment (6-mer frequency, TF over GST control)	1.24 fold enrichment (6-mer frequency, TF over GST control)
ATTCAT	1.14 fold enrichment (6-mer frequency, TF over GST control)	1.27 fold enrichment (6-mer frequency, TF over GST control)	1.13 fold enrichment (6-mer frequency, TF over GST control)	1.07 fold enrichment (6-mer frequency, TF over GST control)	1.18 fold enrichment (6-mer frequency, TF over GST control)	1.1 fold enrichment (6-mer frequency, TF over GST control)	1.19 fold enrichment (6-mer frequency, TF over GST control)	1.11 fold enrichment (6-mer frequency, TF over GST control)
ACTAAA	1.27 fold enrichment (6-mer frequency, TF over GST control)	1.32 fold enrichment (6-mer frequency, TF over GST control)	1.3 fold enrichment (6-mer frequency, TF over GST control)	1.25 fold enrichment (6-mer frequency, TF over GST control)	1.24 fold enrichment (6-mer frequency, TF over GST control)	1.28 fold enrichment (6-mer frequency, TF over GST control)	1.21 fold enrichment (6-mer frequency, TF over GST control)	1.28 fold enrichment (6-mer frequency, TF over GST control)
TTCTGG	1.35 fold enrichment (6-mer frequency, TF over GST control)	1.23 fold enrichment (6-mer frequency, TF over GST control)	1.19 fold enrichment (6-mer frequency, TF over GST control)	1.23 fold enrichment (6-mer frequency, TF over GST control)	1.21 fold enrichment (6-mer frequency, TF over GST control)	1.22 fold enrichment (6-mer frequency, TF over GST control)	1.2 fold enrichment (6-mer frequency, TF over GST control)	1.32 fold enrichment (6-mer frequency, TF over GST control)
CTCCTC	1.32 fold enrichment (6-mer frequency, TF over GST control)	1.61 fold enrichment (6-mer frequency, TF over GST control)	1.33 fold enrichment (6-mer frequency, TF over GST control)	1.29 fold enrichment (6-mer frequency, TF over GST control)	1.29 fold enrichment (6-mer frequency, TF over GST control)	1.32 fold enrichment (6-mer frequency, TF over GST control)	1.22 fold enrichment (6-mer frequency, TF over GST control)	1.38 fold enrichment (6-mer frequency, TF over GST control)
GCGCTT	1.42 fold enrichment (6-mer frequency, TF over GST control)	1.3 fold enrichment (6-mer frequency, TF over GST control)	1.37 fold enrichment (6-mer frequency, TF over GST control)	1.2 fold enrichment (6-mer frequency, TF over GST control)	1.34 fold enrichment (6-mer frequency, TF over GST control)	1.31 fold enrichment (6-mer frequency, TF over GST control)	1.42 fold enrichment (6-mer frequency, TF over GST control)	1.33 fold enrichment (6-mer frequency, TF over GST control)
GAATAA	1.23 fold enrichment (6-mer frequency, TF over GST control)	1.15 fold enrichment (6-mer frequency, TF over GST control)	1.09 fold enrichment (6-mer frequency, TF over GST control)	1.09 fold enrichment (6-mer frequency, TF over GST control)	1.07 fold enrichment (6-mer frequency, TF over GST control)	1.05 fold enrichment (6-mer frequency, TF over GST control)	1.06 fold enrichment (6-mer frequency, TF over GST control)	1.16 fold enrichment (6-mer frequency, TF over GST control)
GATCTT	1.15 fold enrichment (6-mer frequency, TF over GST control)	1.15 fold enrichment (6-mer frequency, TF over GST control)	1.15 fold enrichment (6-mer frequency, TF over GST control)	1.42 fold enrichment (6-mer frequency, TF over GST control)	1.28 fold enrichment (6-mer frequency, TF over GST control)	1.29 fold enrichment (6-mer frequency, TF over GST control)	1.24 fold enrichment (6-mer frequency, TF over GST control)	1.14 fold enrichment (6-mer frequency, TF over GST control)
CTGATA	1.16 fold enrichment (6-mer frequency, TF over GST control)	1.21 fold enrichment (6-mer frequency, TF over GST control)	1.17 fold enrichment (6-mer frequency, TF over GST control)	1.15 fold enrichment (6-mer frequency, TF over GST control)	1.08 fold enrichment (6-mer frequency, TF over GST control)	1.2 fold enrichment (6-mer frequency, TF over GST control)	1.26 fold enrichment (6-mer frequency, TF over GST control)	1.06 fold enrichment (6-mer frequency, TF over GST control)
CCTGAC	1.37 fold enrichment (6-mer frequency, TF over GST control)	1.59 fold enrichment (6-mer frequency, TF over GST control)	1.56 fold enrichment (6-mer frequency, TF over GST control)	1.51 fold enrichment (6-mer frequency, TF over GST control)	1.46 fold enrichment (6-mer frequency, TF over GST control)	1.63 fold enrichment (6-mer frequency, TF over GST control)	1.44 fold enrichment (6-mer frequency, TF over GST control)	1.6 fold enrichment (6-mer frequency, TF over GST control)
TCACTG	1.17 fold enrichment (6-mer frequency, TF over GST control)	1.4 fold enrichment (6-mer frequency, TF over GST control)	1.28 fold enrichment (6-mer frequency, TF over GST control)	1.16 fold enrichment (6-mer frequency, TF over GST control)	1.3 fold enrichment (6-mer frequency, TF over GST control)	1.17 fold enrichment (6-mer frequency, TF over GST control)	1.16 fold enrichment (6-mer frequency, TF over GST control)	1.2 fold enrichment (6-mer frequency, TF over GST control)
TTCTCT	1.19 fold enrichment (6-mer frequency, TF over GST control)	1.39 fold enrichment (6-mer frequency, TF over GST control)	1.23 fold enrichment (6-mer frequency, TF over GST control)	1.31 fold enrichment (6-mer frequency, TF over GST control)	1.26 fold enrichment (6-mer frequency, TF over GST control)	1.35 fold enrichment (6-mer frequency, TF over GST control)	1.3 fold enrichment (6-mer frequency, TF over GST control)	1.24 fold enrichment (6-mer frequency, TF over GST control)
TACACT	1.51 fold enrichment (6-mer frequency, TF over GST control)	1.51 fold enrichment (6-mer frequency, TF over GST control)	1.49 fold enrichment (6-mer frequency, TF over GST control)	1.55 fold enrichment (6-mer frequency, TF over GST control)	1.49 fold enrichment (6-mer frequency, TF over GST control)	1.52 fold enrichment (6-mer frequency, TF over GST control)	1.45 fold enrichment (6-mer frequency, TF over GST control)	1.6 fold enrichment (6-mer frequency, TF over GST control)
TCCTCG	1.48 fold enrichment (6-mer frequency, TF over GST control)	1.57 fold enrichment (6-mer frequency, TF over GST control)	1.35 fold enrichment (6-mer frequency, TF over GST control)	1.33 fold enrichment (6-mer frequency, TF over GST control)	1.49 fold enrichment (6-mer frequency, TF over GST control)	1.93 fold enrichment (6-mer frequency, TF over GST control)	1.5 fold enrichment (6-mer frequency, TF over GST control)	1.48 fold enrichment (6-mer frequency, TF over GST control)
AAACTA	1.29 fold enrichment (6-mer frequency, TF over GST control)	1.27 fold enrichment (6-mer frequency, TF over GST control)	1.35 fold enrichment (6-mer frequency, TF over GST control)	1.29 fold enrichment (6-mer frequency, TF over GST control)	1.31 fold enrichment (6-mer frequency, TF over GST control)	1.32 fold enrichment (6-mer frequency, TF over GST control)	1.24 fold enrichment (6-mer frequency, TF over GST control)	1.25 fold enrichment (6-mer frequency, TF over GST control)
